# According to PubChem BioAssay (NCI):
# The panel holds about 83,000 compounds, 20% with a hit somewhere; the sample as a whole holds those more often.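 96-well plates, one dose, 48 hours. Percent growth reported; active if below 10.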 Values without a mark were called inactive. Activity calls are given as the source filed them.
# Tests used:
# Experiment in all cases: NCI-60 one-dose screen, 48 h (100 = growth as untreated, 0 = no growth, -100 = all killed)
# RPMI-8226 leukemia = settings: 10 µM unless noted
# OVCAR-8 ovarian = settings: 10 µM unless noted
# OVCAR-5 ovarian = settings: 10 µM unless noted
# SK-OV-3 ovarian = settings: 10 µM unless noted
# IGROV1 ovarian = settings: 10 µM unless noted
# OVCAR-3 ovarian = settings: 10 µM unless noted
# HS 578T breast = settings: 10 µM unless noted
# NCI/ADR-RES ovarian = settings: 10 µM unless noted
# T-47D breast = settings: 10 µM unless noted
# BT-549 breast = settings: 10 µM unless noted
# MDA-MB-435 melanoma = settings: 10 µM unless noted
# SW-620 colon = settings: 10 µM unless noted
# MCF7 breast = settings: 10 µM
# HCT-116 colon = settings: 10 µM unless noted
# HCC-2998 colon = settings: 10 µM unless noted
# KM12 colon = settings: 10 µM unless noted
# OVCAR-4 ovarian = settings: 10 µM unless noted
Structure (SMILES),growth (RPMI-8226 leukemia),growth (OVCAR-8 ovarian),growth (OVCAR-5 ovarian),growth (SK-OV-3 ovarian),growth (IGROV1 ovarian),growth (OVCAR-3 ovarian),growth (HS 578T breast),growth (NCI/ADR-RES ovarian),growth (T-47D breast),growth (BT-549 breast),growth (MDA-MB-435 melanoma),growth (SW-620 colon),growth (MCF7 breast),growth (HCT-116 colon),growth (HCC-2998 colon),growth (KM12 colon),growth (OVCAR-4 ovarian)
FC(F)(F)c1cccc(Nc2nc(-c3ccccc3)nc3ncccc23)c1,-39.8% (active),89.4%,107%,90.2%,98.8%,32.2%,-49.5% (active),86.3%,82.9%,60.8%,-79.4% (active),-53% (active),68.2%,28.5%,-68.3% (active),38.1%,–
O=C(Nc1ccccc1O)c1ccc(-c2ccc(Cl)cc2Cl)o1,74.1%,94.3%,99.2%,94.5%,88.3%,85.6%,93.8%,90.3%,77.2%,91.7%,96.9%,101%,87.5%,68.7%,96.5%,78.8%,–
CC1CCCCN1CCCNC(=O)c1ccc2c(c1)sc1nc(-c3ccc(F)cc3)cn12 (stereo unspecified),86%,105%,100%,99.7%,93.8%,105%,98.5%,87.6%,93.4%,91%,109%,105%,–,89.7%,88.7%,101%,–
CCOC(=O)c1ccc2[nH]c(-c3ccccc3)cc(=O)c2c1,88.2%,97.6%,101%,112%,92.5%,106%,104%,102%,105%,103%,107%,103%,99.8%,99.4%,112%,105%,–
CCCCN1CCN(c2ccc3nc(-c4ccc5nc(-c6ccc(OCC)cc6)[nH]c5c4)[nH]c3c2)CC1,-25.3% (active),70.1%,135%,–,71.9%,-18% (active),74.4%,87.8%,–,83.9%,55.1%,8.61% (active),1.77% (active),21.1%,90.3%,49.1%,55.2%
Cc1ccc(CN2CCC(C(=O)Nc3ccc(-c4cc5ccccc5[nH]4)cc3)CC2)o1,20.5%,53.3%,98.1%,107%,61%,49.4%,67%,44.3%,92.1%,72.5%,58.9%,66%,64.1%,49.9%,79.4%,24.4%,–
c1ccc2cc3c(Nc4ccc(N5CCOCC5)cc4)ccnc3cc2c1,60.1%,94.3%,97%,107%,89.5%,96%,103%,91.1%,95.5%,99.3%,95.6%,101%,84%,90.2%,109%,102%,–
CCOC(=O)c1cc2c(n1Cc1cc(OC)c(OC)c(OC)c1)-c1oncc1CCC2,16.8%,16.6%,56.2%,11.2%,33.3%,-22% (active),18.2%,3.55% (active),74%,31.9%,-53.9% (active),21.5%,7.45% (active),8.98% (active),17.2%,28.4%,–
